Bioassay records (PubChem BioAssay)
Sampled rows, rich in hits. Any-hit rate of the full collection: about 3.9%.
TROY NFkB inh = inhibitors of TROY-dependent NF-kB signaling; Q293 LMP1-TROYcd NF-kB luciferase reporter, 4 h; inhibition, % at 10 µM; 0.98% of 360,000 active; AID 1347056;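 active means compounds whose plate-normalised and pattern-corrected inhibition of the luciferase reporter signal at the single screening dose is 50% or more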
KKLEB cytotox = CF airway cell cytotoxicity counter-screen. KKLEB CF airway cells viability, ATPlite luminescence, overnight; active compounds read low; cells stimulated with P. aeruginosa culture filtrate. activity change (cytotoxicity), % at 5 µM. 0.36% of 360,000 active;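 active means corrected activity change at or below -50% at 5 µM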
Peg3 prom inh = Peg3 promoter activity inhibition; 1.7% of 360,000 active; HeLa PEG-Prom luciferase reporter, luminescence, overnight; inhibition, % at 20 µM;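 active means inhibition of at least 50% at 20 µM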
HIF-2a inh = blocks HIF-2a reporter activity. 786-0 RCC cells HIF-2a reporter, luciferase luminescence, overnight. inhibition, % at 18.8 µM. AID 624352. 0.72% of 360,000 active;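 active means inhibition of the luminescence signal of 40% or more relative to plate controls, in a single-dose primary screen at 18.75 µM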
TWEAK Fn14 block = blocks TWEAK-Fn14 interaction in a reporter cell assay. TWEAK-stimulated Fn14 reporter cells, luciferase luminescence, 8 h. inhibition, % at 10 µM. 2% of 360,000 active; in the data active means inhibition above about 50%
CF NFkB inh = cystic fibrosis NF-kB activation inhibition; KKLEB NF-kB-GFP reporter, PAF-induced, GFP fluorescence overnight; inhibition, % at 5 µM; AID 588850; 0.86% of 360,000 active;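 active means at least 50% inhibition at 5 µM, scaled per plate between neutral and stimulator controls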;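 further: PAF is a Pseudomonas aeruginosa culture filtrate used as stimulus; plate controls were PAF-stimulated DMSO wells for no effect and unstimulated DMSO wells for full effect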
An asterisk follows results filed as active; . = not tested or not shown.

SMILES	TROY NFkB inh	KKLEB cytotox	Peg3 prom inh	HIF-2a inh	TWEAK Fn14 block	CF NFkB inh
CCOc1ccc(-c2nnc(SCc3nnc(-c4ccccc4)o3)n2-c2ccccc2F)cc1	61*	9	-102	-82	52*	-2
CNCCCOc1ccc(Cl)cc1C(C)(C)C	1	-22	68*	4	-4	18
COC(=O)c1ccc(-n2c(C)cc(C(=O)CSc3ccc(NC(C)=O)cc3)c2C)cc1	40	11	7	5	35	-19
CCSc1ccccc1C(=O)n1nnc2ccccc21	43	-19	70*	26	72*	61*
O=S(=O)(Nc1cc(Cl)ccc1-n1cncn1)c1cc(Br)ccc1Br	58*	12	35	-7	46	39
CCN(CC)CCNC(=O)C12CC3CC(CC(C3)C1)C2	7	-11	6	11	-11	7
CCOc1ccc2[nH]c3c(N4CCc5ccccc5C4)ncnc3c2c1	13	-2	34	-24	27	2
Oc1ccc(O)c(-c2cnns2)c1	0	4	-21	4	57*	18
CN1N=C2c3ccccc3CCC2C1c1ccc(F)cc1 (centres undefined)	60*	-8	-279	-224	53*	16
O=c1c2ccccc2n2c(=S)[nH]nc2n1-c1ccccc1	6	4	4	2	-6	13
Clc1ccccc1OCc1nc(-c2ccccn2)no1	7	-5	-202	-99	33	1
COc1ccc(-c2nc(SCC(=O)Nc3nccs3)c(-c3ccc(Cl)cc3)[nH]2)cc1	10	-16	52*	-2	4	10
CN(C)C/C=C/C(O)(c1ccccc1)c1ccccc1	6	12	10	16	2	-5
CCC(=O)Nc1c(C#N)c2nc3ccccc3nc2n1-c1ccc(C)cc1	3	2	18	24	13	20
Cc1cc(=O)n2[nH]c(N3C(=O)CCC3=O)nc2n1	-3	-2	4	4	2	14
O=C(CCCN1C(=O)/C(=C/c2cccs2)SC1=S)NNC(=O)c1ccccc1O	12	3	34	41*	-5	-8
Cc1cccc(C(=O)N2CCN(c3ncnc4c3cnn4-c3ccccc3)CC2)c1	-6	-6	12	-2	6	2
COc1cc(NC(=O)c2ccccc2)c(OC)cc1NC(C)=O	1	5	-6	7	-4	0
O=C(NCc1cccnc1)c1cc(C2CCCCN2C(=O)c2ccc3c(c2)CCO3)on1 (centres undefined)	2	-7	6	8	13	-2
Cc1csc(NC(=O)Cc2coc3cc(C)c(C(C)C)cc23)n1	55*	-15	18	-11	-31	-3
O=C1c2cccc3c([N+](=O)[O-])ccc(c23)C(=O)N1Cc1cccnc1	64*	-4	46	27	2	-1
CCCCN(C(=O)CSCC(=O)Nc1ccc(C)cc1)c1c(N)n(CCCC)c(=O)[nH]c1=O	-4	2	3	6	5	9
COc1cc(Br)cc2cc(C(=O)N3CCN(c4ccccn4)CC3)c(=O)oc12	-5	-7	8	15	9	11
CCCc1ccc(C(C)NC(=O)c2cnccn2)cc1 (centres undefined)	.	-7	10	-2	85*	-3
O=C(O)c1cnc(-c2ccccc2)nc1Sc1cccc(Cl)c1	6	15	12	7	10	-8
CCOc1ccc(Oc2cc(NC(=O)c3ccco3)cc([N+](=O)[O-])c2)cc1	-32	1	-10	-4	-1	-17
O=C(/C=C/c1cccc(Br)c1)c1ccc2c(c1)OCO2	-1	-16	3	-188	60*	-11
CN(C)Cc1c(-c2ccc(Cl)cc2)nc2ccccn12	-40	-6	-201	-299	-27	-8
O=C(NCc1ccccc1)C1=C[C@@H](c2ccccc2)C[C@@H](OCc2ccc(CO)cc2)O1	-39	-3	2	-6	0	-5
